From PubChem BioAssay
Hits are enriched below; roughly 5.7% of the tested compounds scored in any of these assays.
KB-3-1 tox: KB-3-1 parental cell cytotoxicity; 1.4% of 400,000 active; Potency, µM (highest dose often 46.1 µM), actives largely listed as cytotoxic; KB-3-1 viability, CellTiter-Glo ATP luminescence, 72 h; AID 1347075; note: potency is the fitted concentration of half-maximal effect; nearly all actives have a fitted effect of over 60% in size
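Here the drug-naive KB-3-1 line serves as comparator for MDR sub-line selectivity; cells received compound titrations, 72 h at 37 °C, then CellTiter-Glo readout.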
KB-V1 MDR tox: kills drug-selected multidrug resistant KB-V1 cells | KB-V1 MDR cells viability, CellTiter-Glo, 72 h | AID 1347076 | 3.4% of 400,000 active | Potency, µM (highest dose often 46.1 µM), usual class: cytotoxic; note: potency is the fitted concentration of half-maximal effect; nearly all actives have a fitted effect of over 60% in size
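Following 72 h at 37 degrees C with compound, KB-V1 cell viability was read by CellTiter-Glo luminescence, medium being phenol-red-free DMEM plus 10% FBS; concentration-response parameters came from normalized, curve-fitted qHTS data.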
PI4K2A inh: inhibitors of human PI4K2A; activity change, negative = inhibition, % at 76.9 µM; Q9BTU6; 0.13% of 420,000 active; purified PI4K2A, ADP-Glo luminescence, 1 h; stronger effect = lower value; in the data active = activity change below about -50%; inconclusive = mostly about -30% to -49%;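 note: -100% = wells without enzyme as full effect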
Target sequence (Q9BTU6 whole entry, looked up): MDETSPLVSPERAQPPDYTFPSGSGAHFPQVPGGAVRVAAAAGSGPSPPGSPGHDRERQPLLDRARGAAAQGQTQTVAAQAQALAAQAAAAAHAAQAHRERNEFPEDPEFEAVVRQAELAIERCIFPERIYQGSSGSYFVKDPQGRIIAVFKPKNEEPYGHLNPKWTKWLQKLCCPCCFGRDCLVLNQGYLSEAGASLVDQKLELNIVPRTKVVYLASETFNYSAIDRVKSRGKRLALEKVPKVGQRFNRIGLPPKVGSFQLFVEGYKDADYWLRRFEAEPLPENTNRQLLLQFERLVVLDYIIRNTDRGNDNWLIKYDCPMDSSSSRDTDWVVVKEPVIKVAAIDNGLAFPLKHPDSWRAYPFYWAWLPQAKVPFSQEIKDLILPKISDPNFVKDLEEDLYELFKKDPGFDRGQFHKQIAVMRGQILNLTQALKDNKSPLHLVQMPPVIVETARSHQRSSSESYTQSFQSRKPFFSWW
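Compounds are screened against recombinant PI4K2A using PI as substrate and ATP, the latter dispensed at 300 microM. Reactions run one hour at ambient temperature before ADP-Glo detection; full inhibition defined by wells lacking enzyme.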
A549 tox: counter-screen for Nrf2 inhibitors: cytotoxicity in A549 cells. Potency, µM (titrated, usually from 46 µM), inactives show at the highest dose activity change, negative = cytotoxicity, hits mostly inhibitors. 0.16% of 390,000 active. A549 ARE-Fluc cells, CellTiter-Fluor viability, 18-24 h. AID 504648; note: potency is the fitted concentration of half-maximal effect
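Cytotoxicity counterscreen: CellTiter-Fluor fluorescence was measured in A549 ARE_Fluc cells after 18-24 h of compound exposure in a concentration series. The subsequent BugLite luminescent read reports ARE-luciferase activity.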
Nrf2 inh: Nrf2 pathway inhibition | A549 ARE-Fluc reporter, luciferase luminescence, 18-24 h | Potency, µM (series often up to 46 µM), for inactives: at the top dose activity change, negative = inhibition, usual class: inhibitors | 2.1% of 360,000 active; note: potency is the fitted concentration of half-maximal effect; nearly all actives have a fitted effect of over 60% in size
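A549 ARE_Fluc cells, 5000/well, 5% FBS OPTI-MEM; compounds in dose-response, 18-24 h at 37 °C/5% CO2; CellTiter-Fluor viability read (Ex 405/Em 525), then BugLite luciferase luminescence = Nrf2 activity.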
Giardia kill: kills Giardia lamblia; Giardia lamblia trophozoite viability; activity change, % at 7.66 µM, hits read low; 0.15% of 340,000 active; AID 540267; in the data active = activity change below about -80%; inconclusive = between about -30% and that limit;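 note: parasites exposed to compound for two days anaerobically before the ATP read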
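ATP-content bioluminescence gauges trophozoite survival. Cells (100/well) receive compound and incubate anaerobically for 48 hrs at 37 deg C; detection reagent follows for 15-30 min at room temperature.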
Starred values were filed as active, the others as inactive; i = inactive; ? = inconclusive; / = no result shown; ! = not confirmed by another sample. Unless noted, calls come from the whole dose curve; as a rule, active = well fitted curve in the direction sought with a large enough effect; inconclusive = small, poorly fitted or top-dose-only effect, or another doubt; inactive = no such curve, though single readings can be large; an effect the other way counts as inactive or inconclusive. Unless noted, % is set by controls: 0 for no effect and ±100 for the full control effect.

SMILES	KB-3-1 tox	KB-V1 MDR tox	PI4K2A inh	A549 tox	Nrf2 inh	Giardia kill
CCOc1ccc(NC(=O)CSc2nnc3c(n2)[nH]c2ccc(S(=O)(=O)N(C)C)cc23)cc1	/	/	/	-4%	4%	4
Clc1ccc(-c2csc3ncnc(Sc4nnnn4-c4ccccc4)c23)cc1	?	i	/	/	/	/
C[C@H](CO)N1C[C@H](C)[C@H](CN(C)S(=O)(=O)c2ccc(Cl)cc2)OCc2ccccc2-c2c(n(C)c3ccccc23)C1=O	?	?	-3	/	/	/
Cn1c(CN2CCCCC2)nc2cc(NC(=O)c3ccccc3Cl)ccc21	?	15µM*!	-2	4%	4%	4
Oc1ccc(-c2nc(-c3ccc(O)c(O)c3)cs2)cc1	0.52µM*	2.1µM*	-2	17%	4%	1
CC(C)Cc1ccc(C(C)C(=O)OCc2ccccn2)cc1 (configuration not stated)	/	/	1	/	/	/
C=CCn1c(SCC(=O)N2CCN(c3ccccc3)CC2)nc2c([nH]c3ccccc32)c1=O	i	i	2	-8%	1%	12
COc1ccc(-n2c(COc3ccccc3)nnc2SCC(=O)Nc2ccccc2-c2ccccc2)cc1	/	/	-6	/	/	/
CC1Cc2ccccc2C[N+]1(C)CC(=O)c1cccc([N+](=O)[O-])c1 (configuration not stated)	i	i	/	/	/	/
Cn1nc(NC(=O)C(F)(F)F)c2ncc(-c3ccc(Cl)cc3)nc21	?	i	-2	1%	?	3
CCOC(=O)c1cccc(NS(=O)(=O)c2ccc3[nH]c4c(c3c2)CCCC4)c1	i	i	-1	-24%	-15%	/
COc1ccc(C(c2ccc(OC)cc2)N2CCN(C(=O)c3noc(C)c3[N+](=O)[O-])CC2)cc1	/	/	-1	/	/	/
Cc1c(C(=O)NCc2ccc(Cl)c(Cl)c2)sc(=O)n1Cc1ccc(C(=O)N(C)C)cc1	?	?	-2	/	/	/
O=C1c2ccccc2C(=O)c2c1ccc1c(=O)n(C3CCCCC3)[nH]c21	?	10µM*	-13	-29%	?	?
CCOC(=O)c1ccc(NCc2ccc3c(c2)OCO3)cc1	i	21µM*	1	4%	-10%	1
CC(C)C[C@H](NC1(C(=O)NC2CCCCC2)CCN(C)CC1)C(=O)NCC(c1ccccc1)c1ccccc1	/	/	1	/	/	/
COC(=O)[C@@]1(OC(C)=O)CC(OC(C)=O)[C@H](OC(C)=O)[C@H](OC(C)=O)C1Br (some centres not stated)	/	/	-2	/	/	/
O=c1[nH]c(C2CCN(S(=O)(=O)c3ccccc3)CC2)nc2c1nnn2Cc1cccc(Cl)c1	i	i	2	12%	-1%	12
Cc1cc(NS(=O)(=O)c2ccccc2)c(C)c(Cl)c1O	?	21µM*	-5	3%	-2%	2
O=C(CSc1nnc(-c2ccc(Cl)cc2)n1Cc1ccco1)Nc1ccc(S(=O)(=O)Nc2nccs2)cc1	/	/	-13	/	/	/
Cc1csc2sc(-c3ccnc(SCC(=O)NCc4ccccc4)n3)c(C)c12	?	5.8µM*	0	?	-3%	15
N#C/C(=N\Nc1ccc(F)cc1)C(=O)C1CC1	i	i	-9	-3%	-10%	74
O=[N+]([O-])c1cc(S(=O)(=O)C(F)(F)F)ccc1Sc1nc2ccccc2s1	3.3µM*	?	38	-6%	12%	-6
CCCC(C(=O)NC1CCCC1)N(Cc1cccs1)C(=O)c1snc(C(N)=O)c1N (configuration not stated)	i	2.3µM*	-6	1%	2%	10
CN(C)CCCN(C(=O)c1ccc(S(=O)(=O)N2CCc3ccccc3C2)cc1)c1nc2ccc(F)cc2s1	?	?	-4	?	?	17
SMILES	KB-3-1 tox	KB-V1 MDR tox	PI4K2A inh	A549 tox	Nrf2 inh	Giardia kill
CCOC(=O)COc1ccc(/C=C/[N+](=O)[O-])c(OCC(=O)OCC)c1	?	i	-9	?	/	9
COc1ccc([C@H]2CC(=O)C=C(c3cc(OC)ccc3OC)C2)cc1	16µM*	23µM*	-2	6%	?	-9
Cc1cccc(NC(=O)CSc2nc(COc3ccccc3)nc3ccccc23)c1C	i	?	-1	?	26µM*	9
CS(=O)(=O)c1ccc(Cl)c(NC(=O)COC(=O)c2cccc(C#N)c2)c1	i	i	0	0%	-8%	2
O=c1c2c(-c3ccccc3)csc2nc2c3ccccc3c(NCCN3CCOCC3)nn12	i	21µM*	0	-6%	10%	2
CCCCC(=O)Nc1cccc(-c2nc3ncccc3o2)c1C	i	i	4	-9%	-18%	-16
COc1ccc(C2N(Cc3ccccc3)C(=O)c3ccccc3N2C)cc1COc1ccc(NC(C)=O)cc1 (configuration not stated)	/	/	/	-10%	?	/
Cc1cc(Cl)ccc1OC(C)C(=O)Nc1ccc(S(=O)(=O)Nc2cnc3ccccc3n2)cc1 (configuration not stated)	i	i	3	-16%	8.2µM*	-10
CN1C(=O)c2ccccc2Sc2ccc(NC(=O)COc3ccc(Cl)cc3)cc21	?	8.2µM*	2	-24%	/	/
CC(=NNC(=S)Nc1ccc(C)cc1)c1ccccn1	?	?	-1	12µM*	?	-4
CCN(CC)S(=O)(=O)c1ccc(N2CCOCC2)c(NC(=O)C23CC4CC(CC(Cl)(C4)C2)C3)c1	i	23µM*	-3	-13%	-23%	1
COC(=O)c1c(-c2ccc(F)cc2)csc1NC(=O)C1CCCO1 (configuration not stated)	i	?	1	-4%	18µM*	5
CCc1ccc2[nH]c3nc(C)cc(C)c3c(=O)c2c1	i	6.5µM*	2	0%	10%	-1
O=C(NCc1ccccc1)c1cccc(COc2cc(Cl)ccc2Cl)c1	i	21µM*	1	16%	7%	-6
CCCCCn1c(N2CCC(Cc3ccccc3)CC2)nc2c1c(=O)[nH]c(=O)n2C	?	?	4	?	23µM*	32
CC(C)Cn1c(=O)c(C(=O)Nc2ccncc2)c(O)c2ccccc21	7.3µM*	i	-4	?	?	-2
C/C(=N\Nc1cc(Cl)nc(C)n1)c1ccccc1	?	i	0	2%	/	4
COc1cc(C2Nc3ccc4ncccc4c3C3=C2C(=O)CCC3)cc(OC)c1OC (configuration not stated)	?	i	-2	-19%	26%	1
O=S(=O)(Nc1cccc2cccnc12)c1ccc(S(=O)(=O)N2CCCC2)cc1	i	?	-1	-10%	5.2µM*	-5
COc1ccc(C(=O)/C=C(\Nc2ccc(F)cc2)c2ccc(OC)cc2OC)c(OC)c1	/	/	1	/	/	/
